Screening data deposited in PubChem by National Center for Advancing Translational Sciences (NCATS).
SW480 rereplic – DNA re-replication induction in SW480 cells | SW480 DNA re-replication, Hoechst DNA content imaging, 48 h | Potency, µM (top dose mostly 46.1 µM), actives largely listed as activators | actives 1.8% (n = 340,000) | AID 624297; also: nearly all actives have a fitted effect of over 55% in size
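Hoechst fluorescence of nuclei (405 nm excitation, 500-530 nm emission) measured by plate-scanning imager after 48 hr compound exposure at 37 C; re-replication scored as increased number of nuclei with elevated intensity.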
Giardia killer – Giardia lamblia killing. Giardia lamblia trophozoite viability. activity change, % at 7.66 µM, hits read low. actives 0.15% (n = 340,000); in the data active = activity change below about -80%; inconclusive = between about -30% and that limit;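 also: parasites exposed to compound for two days anaerobically before the ATP read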
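Giardia lamblia trophozoites (100 cells/well) were incubated with compounds for 48 h at 37 deg C under anaerobic conditions. Viability was read as ATP content by one-step luminescence after 15-30 min at room temperature.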
IL-1B inflam inh – blocks inflammasome-driven IL-1 beta release. THP-1 LPS/ATP IL-1B secretion, AlphaLISA, 16 h; stronger effect = lower value. activity change, % at 57.5 µM. actives 4.7% (n = 360,000); in the data active = activity change below about -50%; inconclusive = mostly about -30% to -49%
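THP-1 cells pretreated 1 hr with compounds (up to 57.5 uM final), then stimulated with LPS (250 ng/mL final) plus ATP (1.25 mM final); secreted IL-1B measured by AlphaLISA after 16 hr, decreased signal indicating inhibition.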
MCF10A rerep – inducers of DNA re-replication in MCF 10A breast cells | MCF 10A DNA re-replication, Hoechst nuclear intensity, 48 h | Potency, µM (top dose mostly 46.1 µM), usual class: activators | actives 2.9% (n = 350,000); also: nearly all actives have a fitted effect of over 50% in size
Vif-APOBEC3G blk – inhibitors of Vif-APOBEC3G interaction; Q9HC16; HeLa A3G-eYFP + Vif (tagged APOBEC3G with the HIV-1 protein that degrades it), YFP fluorescence, overnight; actives 0.076% (n = 410,000); Potency, µM (series often up to 46.1 µM), hits mostly inhibitors; AID 602310; also: nearly all actives have a fitted effect of over 60% in size
Target sequence (Q9HC16 whole entry, looked up): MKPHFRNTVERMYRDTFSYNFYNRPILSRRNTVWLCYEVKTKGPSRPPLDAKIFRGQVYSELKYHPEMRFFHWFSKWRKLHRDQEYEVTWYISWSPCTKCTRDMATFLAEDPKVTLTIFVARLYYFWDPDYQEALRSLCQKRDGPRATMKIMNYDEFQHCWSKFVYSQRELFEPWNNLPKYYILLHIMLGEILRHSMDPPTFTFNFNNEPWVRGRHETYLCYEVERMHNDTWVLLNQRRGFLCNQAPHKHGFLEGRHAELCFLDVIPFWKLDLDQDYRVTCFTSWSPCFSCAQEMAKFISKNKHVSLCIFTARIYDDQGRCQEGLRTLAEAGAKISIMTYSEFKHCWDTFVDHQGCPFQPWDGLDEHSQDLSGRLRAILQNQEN
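Read-out is eYFP fluorescence (Ex 488/Em 500-530) from Vif-expressing HeLa A3G-eYFP cells; more signal means A3G escaped Vif-mediated degradation. Cells plated overnight, compound pinned in, incubated overnight at 37 deg C.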
Vif-APOBEC3F blk – blocks the Vif interaction with APOBEC3F; Potency, µM (doses to about 46.1 µM); HeLa A3F-eYFP + Vif (tagged APOBEC3F with the HIV-1 protein that degrades it), YFP fluorescence increase; actives 0.2% (n = 390,000); also: nearly all actives have a fitted effect of over 65% in size
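HeLa cells stably expressing Vif plus C-terminally eYFP-tagged A3F were seeded, incubated overnight at 37 deg C, dosed with compound, incubated overnight again at 37 deg C. Yellow fluorescence (Ex 488/Em 500-530) reported blocked Vif-mediated A3F-eYFP degradation.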
Large screens that a line does not name were inactive; ! = not confirmed by another sample. A selection: hits, their analogues and other compounds. The true share with any hit is near 6.9%. Unless noted, calls follow the shape of the dose curve; as a rule, active = well fitted curve in the direction sought with a large enough effect; inconclusive = small, poorly fitted or top-dose-only effect, or another doubt; inactive = no such curve, though single readings can be large; an effect the other way counts as inactive or inconclusive.

O=S(=O)(c1ccccc1)N1CCN(c2ccnc3cc(Cl)ccc23)CC1	IL-1B inflam inh -86
CN(CC1CCCN(CCc2ccc(Cl)cc2)C1)C(=O)c1ccoc1 (centres undefined)	none
CC(C)C(CCNC1CCN(C)CC1)c1ccc(Cl)cc1 (centres undefined)	IL-1B inflam inh -51.5, MCF10A rerep inconclusive
COc1ccc(NC(=O)CSc2nnc3c(n2)[nH]c2ccc(S(=O)(=O)N(C)C)cc23)c(OC)c1	none (no result: SW480 rereplic, IL-1B inflam inh, MCF10A rerep, Vif-APOBEC3G blk, Vif-APOBEC3F blk)
CCc1ccc(N=C2NC(=O)/C(=C/c3ccc(OCC(=O)O)c(OC)c3)S2)cc1	none
c1ccc(Cn2nnc3c(Nc4ccc5c(c4)OCO5)nc(C4CC4)nc32)cc1	MCF10A rerep 10µM
COc1cc2c(cc1OC)C(C)N(C(=O)/C=C/c1cc(OC)c(OC)c(OC)c1)CC2 (centres undefined)	MCF10A rerep inconclusive
COCCNC(=S)N/N=C(\C)c1ccc(OC(F)F)cc1	Vif-APOBEC3F blk 25µM
COc1ccc(CN(C)CC2CCCN(CCc3ccc(Cl)cc3)C2)cc1OC (centres undefined)	IL-1B inflam inh -86, MCF10A rerep inconclusive
Cc1cccc(NC(=O)/C(C#N)=C\c2ccc(C(=O)O)cc2)c1	none
Cc1ccc(NC(=O)C2CC(=O)N(C(C)C)C2)cc1C (centres undefined)	IL-1B inflam inh -65
COc1cc(CN(CCN(C)C)Cc2ccccc2)ccc1OCc1ccccc1	SW480 rereplic inconclusive, IL-1B inflam inh -63, MCF10A rerep inconclusive
COc1ccc(C2=C(Nc3ccc(Br)c(C)c3)c3ccccc3C2=O)cc1	none (no result: SW480 rereplic, Giardia killer, IL-1B inflam inh, MCF10A rerep)
COC(=O)c1ccc(NC(=O)c2cccc(N3C(=O)C4C5C=CC(C6CC56)C4C3=O)c2)cc1 (centres undefined)	MCF10A rerep 16µM
Cc1cc(C)c(NC(=O)Cn2c(=O)n(CCC(=O)N3CCc4ccccc4C3)c(=O)c3ccccc32)c(C)c1	none (no result: SW480 rereplic, Giardia killer, IL-1B inflam inh, MCF10A rerep)
Cc1nc(NC(C)c2ccccc2)c2c3c(sc2n1)CCC3 (centres undefined)	SW480 rereplic inconclusive, MCF10A rerep 10.3µM
CCOC(=O)c1cccc(NC(=O)/C=C/c2ccc3c(c2)OCO3)c1	IL-1B inflam inh -90, MCF10A rerep 9.2µM
Cc1cc2c(Nc3ccccc3)ncnc2s1	SW480 rereplic inconclusive
COc1ccc(C)cc1N(C(=O)c1ccco1)C(C(=O)NC1CCCC1)c1ccc(N2CCOCC2)cc1 (centres undefined)	IL-1B inflam inh -58
Cn1cnc([N+](=O)[O-])c1Cl	IL-1B inflam inh -95, MCF10A rerep inconclusive
Cc1cc(NC(=O)c2ccc(NC(=O)CCS(=O)(=O)c3cccs3)cc2)ccc1Br	none (no result: SW480 rereplic, Giardia killer, IL-1B inflam inh, MCF10A rerep)
COc1cccc(C(NC(=O)c2ccccc2F)NC(=O)c2ccccc2F)c1	none
Cc1cccc(NC(=O)c2ccc([N+](=O)[O-])cc2Cl)n1	none
CCOC(=O)c1ccc(NC(=O)Cn2nc(SC)c(S(=O)(=O)c3ccc(Cl)cc3)c2N)cc1	none (no result: SW480 rereplic, Giardia killer, IL-1B inflam inh, MCF10A rerep)
CC(C)(O)C#Cc1ccc([C@@H]2C[C@H]3CN(c4ccccc4)C(=O)[C@]34CCCN24)s1	SW480 rereplic 8.2µM, IL-1B inflam inh -72, MCF10A rerep inconclusive, Vif-APOBEC3G blk inconclusive
CC1CCN(c2ccc(-c3nc(C(C)C)no3)cc2[N+](=O)[O-])CC1	none (no result: SW480 rereplic, Giardia killer, IL-1B inflam inh, MCF10A rerep)
O=C(Nc1ccc(F)cc1)C1CC2CCC1C2 (centres undefined)	none
Cc1ccccc1NC(=O)c1c(C)oc2ccc(O)c(CN3CCCC3)c12	none (no result: SW480 rereplic, Giardia killer, IL-1B inflam inh, MCF10A rerep)
Clc1ccc2nc(CN3CCCc4ccccc43)cn2c1	IL-1B inflam inh -78
NS(=O)(=O)c1ccc(NC(=S)N2CCC(Cc3ccccc3)CC2)cc1	IL-1B inflam inh -62.2
[O-][n+]1c2cc(C(F)(F)F)ccc2c2n1CCN=C2c1ccc(Cl)cc1	Giardia killer -89, MCF10A rerep inconclusive
Cn1cnc([N+](=O)[O-])c1Sc1nc(N)nc2c1ncn2Cc1ccccc1	IL-1B inflam inh -101.0, MCF10A rerep inconclusive
CCOP(=O)(c1ccccc1)c1nc(-c2ccccc2Cl)oc1N1CCCCC1 (centres undefined)	SW480 rereplic inconclusive, IL-1B inflam inh -67, MCF10A rerep inconclusive
